Measurements reported in PubChem BioAssay (NCI).
This is part of a sample that, as a whole, favours compounds with a hit. Of some 83,000 tested, about 20% had one in any assay.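 Values shown are percent growth following 48 h exposure of cells in 96-well plates to a single concentration of compound; below 10 was considered active.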 Values without a mark were called inactive. The source made the active and inactive calls.

Key:
Assay in all cases: NCI-60 one-dose screen, 48 h (100 = growth as untreated, 0 = no growth, -100 = all killed)
Settings in all cases: 10 µM
HCT-15 colon = system: HCT-15 colon
HT29 colon = system: HT29 colon
SNB-75 CNS = system: SNB-75 CNS
SNB-19 CNS = system: SNB-19 CNS
U251 CNS = system: U251 CNS
PC-3 prostate = system: PC-3 prostate
SK-MEL-5 melanoma = system: SK-MEL-5 melanoma
UACC-62 melanoma = system: UACC-62 melanoma
SK-MEL-28 melanoma = system: SK-MEL-28 melanoma
LOX IMVI melanoma = system: LOX IMVI melanoma

COc1cc(/C=C/C(=O)c2cc(OC)c(OC)c(OC)c2)ccc1Oc1nc(Nc2ccc(F)cc2)nc(N(C)C)n1
growth (HCT-15 colon): -40.3% (active) | growth (HT29 colon): -50.9% (active) | growth (SNB-75 CNS): -64.8% (active) | growth (SNB-19 CNS): -46.7% (active) | growth (U251 CNS): -72.9% (active) | growth (PC-3 prostate): -20% (active) | growth (SK-MEL-5 melanoma): -76.2% (active) | growth (UACC-62 melanoma): -80.7% (active) | growth (SK-MEL-28 melanoma): -72.1% (active)

C=C1CCC2C3(C)COC(c4cc(F)cc(F)c4)OC3CCC2(C)C1C/C=C1/C(=O)OCC1O (stereo not given)
growth (HCT-15 colon): -34.6% (active) | growth (HT29 colon): -29.3% (active) | growth (SNB-75 CNS): -45.9% (active) | growth (SNB-19 CNS): -78.5% (active) | growth (U251 CNS): -95.2% (active) | growth (PC-3 prostate): -32.1% (active) | growth (SK-MEL-5 melanoma): -88.6% (active) | growth (UACC-62 melanoma): -15.2% (active) | growth (SK-MEL-28 melanoma): -70.7% (active)

COc1ccsc1/C=N/NC(=O)c1[nH]c2ccc(Br)cc2c1-c1ccccc1
growth (HCT-15 colon): 1.32% (active) | growth (HT29 colon): -12.2% (active) | growth (SNB-75 CNS): 20.1% | growth (SNB-19 CNS): 21.8% | growth (U251 CNS): 6.55% (active) | growth (PC-3 prostate): 5.35% (active) | growth (SK-MEL-5 melanoma): -47.3% (active) | growth (UACC-62 melanoma): 9.1% (active) | growth (SK-MEL-28 melanoma): 30.8%

COc1ccc2[nH]c(O)c(N=NC(=O)COc3ccc(NC(=O)Nc4ccc(Cl)c(Cl)c4)cc3)c2c1
growth (HCT-15 colon): 56.1% | growth (SNB-75 CNS): -37% (active) | growth (SNB-19 CNS): 7.22% (active) | growth (U251 CNS): -94.2% (active) | growth (PC-3 prostate): -33.4% (active) | growth (SK-MEL-5 melanoma): -56.3% (active) | growth (UACC-62 melanoma): 14.4% | growth (LOX IMVI melanoma): -100% (active) | growth (SK-MEL-28 melanoma): -59.8% (active)

O=C(Nc1nc2ccc([N+](=O)[O-])cc2s1)Nc1ccccc1I
growth (HCT-15 colon): 1.19% (active) | growth (SNB-75 CNS): -1.46% (active) | growth (SNB-19 CNS): 10.5% | growth (U251 CNS): 2.73% (active) | growth (PC-3 prostate): 9.44% (active) | growth (SK-MEL-5 melanoma): -78.5% (active) | growth (UACC-62 melanoma): 3.63% (active) | growth (LOX IMVI melanoma): 9.2% (active) | growth (SK-MEL-28 melanoma): 15.8%

O/N=C(\CSc1nnc(-c2c[nH]c3ccccc23)n1-c1ccccc1)c1ccc(Br)cc1
growth (HCT-15 colon): -92.8% (active) | growth (SNB-75 CNS): -19.9% (active) | growth (SNB-19 CNS): -9.28% (active) | growth (U251 CNS): 9.73% (active) | growth (PC-3 prostate): -64.4% (active) | growth (SK-MEL-5 melanoma): -24.5% (active) | growth (UACC-62 melanoma): -90.5% (active) | growth (LOX IMVI melanoma): -87.4% (active) | growth (SK-MEL-28 melanoma): -26.3% (active)

O=C(c1ccc(Cl)cc1)C1[C@H](c2ccc(Br)cc2)[C@@H](c2ccccc2)NC12C(=O)Nc1ccc(Cl)cc12 (stereo not given in full)
growth (HCT-15 colon): -87.6% (active) | growth (SNB-75 CNS): -4.86% (active) | growth (SNB-19 CNS): -8.73% (active) | growth (U251 CNS): -80.8% (active) | growth (PC-3 prostate): -30.5% (active) | growth (SK-MEL-5 melanoma): -68.5% (active) | growth (UACC-62 melanoma): -87.2% (active) | growth (LOX IMVI melanoma): -100% (active) | growth (SK-MEL-28 melanoma): -86.9% (active)

CCOC(=O)CNC(=O)CN(Cc1ccccc1)C(=O)[C@@]1(C)CCC[C@]2(C)[C@H]3CC4C(C(C)C)=C[C@]3(CC[C@H]21)[C@@H]1C(=O)CCC(=O)[C@H]41
growth (HCT-15 colon): 17.6% | growth (SNB-75 CNS): 86.2% | growth (SNB-19 CNS): 81.1% | growth (U251 CNS): 63.8% | growth (PC-3 prostate): 35.3% | growth (SK-MEL-5 melanoma): 68.6% | growth (UACC-62 melanoma): 38.9% | growth (LOX IMVI melanoma): -75.1% (active) | growth (SK-MEL-28 melanoma): 62.7%

CN1CCN(c2ccc(C(=O)/C=C/c3cc(Br)ccc3F)cc2)CC1
growth (HCT-15 colon): -22.6% (active) | growth (SNB-75 CNS): 40.1% | growth (SNB-19 CNS): 56.5% | growth (U251 CNS): 23.8% | growth (PC-3 prostate): 37.1% | growth (SK-MEL-5 melanoma): 18.6% | growth (UACC-62 melanoma): 64% | growth (LOX IMVI melanoma): -91.8% (active) | growth (SK-MEL-28 melanoma): 90.8%

O=C1Nc2ccc(Cl)cc2/C1=C/c1ccc(OCc2ccccn2)cc1
growth (HCT-15 colon): 35.7% | growth (SNB-75 CNS): 113% | growth (SNB-19 CNS): 50.7% | growth (U251 CNS): 23.7% | growth (PC-3 prostate): 62.1% | growth (SK-MEL-5 melanoma): 89.5% | growth (UACC-62 melanoma): 66.7% | growth (LOX IMVI melanoma): 56.5% | growth (SK-MEL-28 melanoma): 100%
